Measurements taken from PMC5700166.

How the values were obtained:
Assay in all cases: protein-binding microarray (PBM); PBM: ~300 nM protein, 6 mM HEPES pH 7.8, 80 mM KCl, 0.5 mM EDTA, 0.5 mM EGTA, 6% glycerol, 35 ng/ul poly-dIdC, 1% milk, 1 h, room temperature; Ap Aiptasia and Nv Nematostella (sea anemones) / Co Capsaspora / Aq Amphimedon (sponge) / Dm Drosophila / Hu human; RHD is the Rel homology domain; high values mean tight binding
Details in all cases: dsDNA, one strand shown
GST-Ap-NF-kB RHD = target: T1, GST-Ap-NF-kB RHD (Exaiptasia pallida (Aiptasia), UniProt A0A913YAJ5 2-422)
T1 sequence: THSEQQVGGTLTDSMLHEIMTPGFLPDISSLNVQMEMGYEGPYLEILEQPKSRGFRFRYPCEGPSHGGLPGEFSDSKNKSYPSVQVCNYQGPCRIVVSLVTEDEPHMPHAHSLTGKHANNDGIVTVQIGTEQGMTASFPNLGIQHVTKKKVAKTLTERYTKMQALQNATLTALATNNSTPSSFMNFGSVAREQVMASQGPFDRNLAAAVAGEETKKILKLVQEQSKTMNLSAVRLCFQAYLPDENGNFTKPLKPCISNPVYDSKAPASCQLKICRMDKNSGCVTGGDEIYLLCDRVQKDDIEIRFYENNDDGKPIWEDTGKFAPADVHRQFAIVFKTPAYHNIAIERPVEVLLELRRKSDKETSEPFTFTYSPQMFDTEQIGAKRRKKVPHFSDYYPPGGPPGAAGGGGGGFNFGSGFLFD

[1] = target: T2, GST-Nv-NF-kB (Cys allele) (Nematostella vectensis, UniProt E5G601 2-411)
T2 sequence: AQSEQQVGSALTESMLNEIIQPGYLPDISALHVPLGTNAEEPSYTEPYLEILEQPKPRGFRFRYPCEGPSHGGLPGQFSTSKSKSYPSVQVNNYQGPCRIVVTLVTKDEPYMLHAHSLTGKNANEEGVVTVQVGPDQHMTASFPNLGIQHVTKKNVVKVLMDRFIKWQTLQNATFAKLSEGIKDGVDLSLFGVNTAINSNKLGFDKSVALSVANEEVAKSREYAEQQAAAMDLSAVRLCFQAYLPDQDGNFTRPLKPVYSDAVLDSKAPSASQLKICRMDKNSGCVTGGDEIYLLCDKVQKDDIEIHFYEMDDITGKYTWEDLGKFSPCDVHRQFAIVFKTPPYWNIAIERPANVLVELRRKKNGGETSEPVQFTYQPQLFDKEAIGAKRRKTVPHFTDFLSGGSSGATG

GST-Co-NF-kB = target: T3, GST-Co-NF-kB (Capsaspora owczarzaki, UniProt F1ARL5 200-546)
T3 sequence: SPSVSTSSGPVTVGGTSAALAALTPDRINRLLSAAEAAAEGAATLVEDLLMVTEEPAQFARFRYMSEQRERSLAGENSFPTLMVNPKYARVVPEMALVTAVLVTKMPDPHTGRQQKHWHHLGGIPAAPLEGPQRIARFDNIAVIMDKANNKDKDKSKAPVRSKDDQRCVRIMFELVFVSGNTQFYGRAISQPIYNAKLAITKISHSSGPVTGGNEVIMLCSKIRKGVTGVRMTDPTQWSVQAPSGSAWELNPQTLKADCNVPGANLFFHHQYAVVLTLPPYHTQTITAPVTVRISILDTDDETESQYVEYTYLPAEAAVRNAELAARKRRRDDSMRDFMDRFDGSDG

GST-Dm-Relish = target: T4, GST-Dm-Relish (Drosophila melanogaster, UniProt Q94527 99-473)
T4 sequence: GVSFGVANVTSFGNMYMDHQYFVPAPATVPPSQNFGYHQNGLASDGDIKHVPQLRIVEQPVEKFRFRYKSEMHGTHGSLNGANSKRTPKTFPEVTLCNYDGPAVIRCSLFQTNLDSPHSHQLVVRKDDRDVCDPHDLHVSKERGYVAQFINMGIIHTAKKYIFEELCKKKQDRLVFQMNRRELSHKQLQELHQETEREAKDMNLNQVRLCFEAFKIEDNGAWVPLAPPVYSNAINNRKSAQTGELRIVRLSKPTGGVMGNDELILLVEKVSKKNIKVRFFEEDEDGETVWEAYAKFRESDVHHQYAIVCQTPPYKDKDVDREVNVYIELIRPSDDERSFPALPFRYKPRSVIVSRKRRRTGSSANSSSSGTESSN

GST-Aq-NF-kB = target: T5, GST-Aq-NF-kB (Amphimedon queenslandica, UniProt A9Y5G7 2-389)
T5 sequence: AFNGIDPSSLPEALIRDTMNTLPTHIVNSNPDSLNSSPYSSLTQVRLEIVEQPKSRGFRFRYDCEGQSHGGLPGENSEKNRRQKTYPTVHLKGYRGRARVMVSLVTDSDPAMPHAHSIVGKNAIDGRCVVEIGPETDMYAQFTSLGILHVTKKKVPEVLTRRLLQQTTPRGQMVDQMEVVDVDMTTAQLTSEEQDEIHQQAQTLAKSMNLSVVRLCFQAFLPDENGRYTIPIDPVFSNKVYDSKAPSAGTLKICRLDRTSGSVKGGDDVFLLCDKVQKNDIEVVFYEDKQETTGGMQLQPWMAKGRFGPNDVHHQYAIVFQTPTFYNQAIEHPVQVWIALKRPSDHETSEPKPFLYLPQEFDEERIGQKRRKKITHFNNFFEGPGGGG

GST-Hu-p50 = GST-Hu-p50 (Homo sapiens, UniProt P19838 7-356)
GST-Hu-p50, sequence (P19838 7-356): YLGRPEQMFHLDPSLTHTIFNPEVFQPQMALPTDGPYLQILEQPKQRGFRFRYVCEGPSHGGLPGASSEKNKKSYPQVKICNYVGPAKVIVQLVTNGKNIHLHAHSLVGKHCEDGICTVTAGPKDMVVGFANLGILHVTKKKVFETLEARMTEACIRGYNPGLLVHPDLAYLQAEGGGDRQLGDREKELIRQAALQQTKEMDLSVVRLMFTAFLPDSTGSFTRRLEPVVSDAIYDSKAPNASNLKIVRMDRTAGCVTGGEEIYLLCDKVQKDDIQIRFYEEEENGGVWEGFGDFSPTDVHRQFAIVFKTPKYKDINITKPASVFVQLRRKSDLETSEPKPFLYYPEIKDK

Sequence	binding signal (GST-Ap-NF-kB RHD) [z-score]	binding signal [1] [z-score]	binding signal (GST-Co-NF-kB) [z-score]	binding signal (GST-Dm-Relish) [z-score]	binding signal (GST-Aq-NF-kB) [z-score]	binding signal (GST-Hu-p50) [z-score]
CCGATTAACATCAAAAGCCCCCCTGATGTTAATCGGGTCTTGATTCGCTTGACGCTGCTG	5.96	6	4.6	8.42	6.73	5.72
CCGATTAACATCACATATCCCCCTGATGTTAATCGGGTCTTGATTCGCTTGACGCTGCTG	6.5	5.23	5.73	3.26	4.79	5.03
CCGATTAACATCAAAAAAACCCTTGATGTTAATCGGGTCTTGATTCGCTTGACGCTGCTG	4.62	5.48	1.11	6.8	6.78	5.45
CCGATTAACATCAGGCCTTCCCCTGATGTTAATCGGGTCTTGATTCGCTTGACGCTGCTG	6.39	6.79	2.84	9.6	7.14	4.63
CCGATTAACATCAGGGGTTTTACTGATGTTAATCGGGTCTTGATTCGCTTGACGCTGCTG	5.39	5.15	1.49	7.6	5.84	5.77
CCGATTAACATCAAACCCCCCCTTGATGTTAATCGGGTCTTGATTCGCTTGACGCTGCTG	6.49	4.97	4.6	7.14	5.59	5.38
CCGATTAACATCAGGGGACCCCCTGATGTTAATCGGGTCTTGATTCGCTTGACGCTGCTG	9.65	6.03	4.17	10.7	8.56	5.4
CCGATTAACATCAATATCCCCCCTGATGTTAATCGGGTCTTGATTCGCTTGACGCTGCTG	7.34	5.13	8.06	5.53	5.74	5.69
CCGATTAACATCAGGGGATATACTGATGTTAATCGGGTCTTGATTCGCTTGACGCTGCTG	5.2	4.91	3.57	7.81	4.48	4.04
CCGATTAACATCAGAGATCCCCCTGATGTTAATCGGGTCTTGATTCGCTTGACGCTGCTG	7.26	6.17	4.52	6.84	5.8	6.13
CCGATTAACATCAAGAAAATCCCTGATGTTAATCGGGTCTTGATTCGCTTGACGCTGCTG	5.56	5.43	2.27	6.64	5.58	4.6
CCGATTAACATCAAAAGCCCCCTTGATGTTAATCGGGTCTTGATTCGCTTGACGCTGCTG	6.3	6.73	1.89	7.9	6.88	6.5
CCGATTAACATCACGGGAAGTACTGATGTTAATCGGGTCTTGATTCGCTTGACGCTGCTG	1.21	1.43	1.57	8.29	3.28	1.09
CCGATTAACATCAAAAAGCCCCGTGATGTTAATCGGGTCTTGATTCGCTTGACGCTGCTG	6.52	8.2	1.43	8.47	7.21	6.06
CCGATTAACATCAGGGCTCCCCATGATGTTAATCGGGTCTTGATTCGCTTGACGCTGCTG	2.59	1.32	2.03	3.88	2.46	1.51
CCGATTAACATCAAACGTTCCCCTGATGTTAATCGGGTCTTGATTCGCTTGACGCTGCTG	5.26	5.7	6.66	3.29	4.66	4.03
CCGATTAACATCACCCCGCCCCCTGATGTTAATCGGGTCTTGATTCGCTTGACGCTGCTG	4.32	3.28	3.91	4.16	4.28	4.24
CCGATTAACATCAAAATTCCCTGTGATGTTAATCGGGTCTTGATTCGCTTGACGCTGCTG	4.81	6.86	4.2	5.96	6.37	5.07
CCGATTAACATCAGAAATGCCCCTGATGTTAATCGGGTCTTGATTCGCTTGACGCTGCTG	4.03	5.61	1.98	4.09	5.32	5.55
CCGATTAACATCACCAAACCCCCTGATGTTAATCGGGTCTTGATTCGCTTGACGCTGCTG	6.25	4.31	2.03	5.55	4.31	6.3
CCGATTAACATCAGGGACTTTAATGATGTTAATCGGGTCTTGATTCGCTTGACGCTGCTG	4.47	5.92	1.03	5.04	5.12	5.02
CCGATTAACATCAAAAAACCCCGTGATGTTAATCGGGTCTTGATTCGCTTGACGCTGCTG	7.4	7.45	3.92	8.97	7.03	6.45
CCGATTAACATCAGGGAGTTTACTGATGTTAATCGGGTCTTGATTCGCTTGACGCTGCTG	3.14	4.14	1.37	5.53	5.6	4.19
CCGATTAACATCAGGGCACCCCCTGATGTTAATCGGGTCTTGATTCGCTTGACGCTGCTG	6.14	4.52	2.4	8.28	7.23	4.75
CCGATTAACATCATACTTCCCCATGATGTTAATCGGGTCTTGATTCGCTTGACGCTGCTG	3.97	4.88	4.69	3.18	3.58	4.41
